The subject of the assay is Sam68 (KHDRBS1). Description: compounds binding KHDRBS1 protein – biochemical, small-molecule microarray, 635 nm fluorescence, primary screen (AID 1125).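 Also: score merges 667 nm channel intensity with signal to noise over triplicate slides.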 The conditions noted are these: higher = more signal.
Compound `C[C@@H]1CC[C@H]2C(=O)OC(Cc3ccccc3)CN2[C@H]1c1ccc(Br)cc1` (some centres not stated) displayed a composite z-score of 0.64.

The compound `COC(=O)CC=C[C@@H](C)[C@@H](C=NOC[C@@H](O)COCc1ccco1)OC` showed a composite z-score of -0.684.

As for `CCc1cc2c(nc1CC)CCN(CCC(C)=NOC[C@@H](C)[C@H](OCc1ccccc1)C(C)C)C2`, the composite z-score was -0.16.

Take `O=C1C2=CC[C@H]3C(=O)N(C[C@@H]4CCCO4)C(=O)[C@H]3[C@H]2[C@H](O)[C@@H]2O[C@H]12`: the composite z-score turned out to be 0.244.

`CCOC(=O)CCN1C(=O)[C@H]2[C@H]3[C@H](O)[C@H](O)CC(=NNC(=O)OCC)[C@H]3CC[C@H]2C1=O` returned a composite z-score of 0.398.

The compound `COc1ccc2c(c1)O[C@@H](c1cccc(C(F)(F)F)c1)[C@H](O)C2=O` returned a composite z-score of 0.642.

The compound `COC(=O)CC=C[C@@H](C)[C@@H](C=NOC(C)CN1CCCCc2nc(C)c(C)cc21)NS(=O)(=O)c1ccc(C)cc1` (some centres not stated) showed a composite z-score of 0.0692.

`CCOC(=O)[C@H](Cc1ccccc1)NC(=O)CCC1CC(OC(=O)NCc2cccc3ccccc23)CC2(CCCC(COC(=O)NCCc3ccccc3OC)O2)O1` (some centres not stated): the composite z-score came to 1.19.

`O=C1C=C[C@@H](O)[C@@H]2[C@@H]3C(=O)N(c4cccc(Oc5ccccc5)c4)C(=O)[C@@H]3CC[C@@H]12` registered a composite z-score of 0.184.

Compound `O=C1C=C[C@@H](O)[C@@H]2[C@@H]3C(=O)N(Cc4ccccc4)C(=O)[C@@H]3CC[C@@H]12` displayed a composite z-score of 0.0888.

Regarding `COC(=O)[C@H](C)NC(=O)CCC1CC(OC(=O)NCc2ccc3c(c2)OCO3)CC2(CCCC(COC(=O)NCc3ccccc3)O2)O1` (some centres not stated), the composite z-score worked out at 1.26.

As for `COc1ccc(COC(=O)NN=C2C[C@@H](O)[C@@H](O)[C@@H]3[C@@H]4C(=O)N(C(C)(C)C)C(=O)[C@@H]4CC[C@@H]23)cc1`, the composite z-score turned out to be 1.14.

(Values after PubChem BioAssay.)
